Hits are enriched below; roughly 3.5% of the tested compounds scored in any of these assays.
FBW7 act: activators of human E3 ligase FBW7 | Q969H0 | AlphaScreen FBW7–phospho-cyclin E peptide binding, activator screen | normalized activity (activation), % at 26.1 µM | 650,000 compounds, 0.13% hits; in the data active means normalized activity above about 1.9%;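 further: purified mutant Fbw7 with reduced substrate affinity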
Target sequence (Q969H0 whole entry, looked up): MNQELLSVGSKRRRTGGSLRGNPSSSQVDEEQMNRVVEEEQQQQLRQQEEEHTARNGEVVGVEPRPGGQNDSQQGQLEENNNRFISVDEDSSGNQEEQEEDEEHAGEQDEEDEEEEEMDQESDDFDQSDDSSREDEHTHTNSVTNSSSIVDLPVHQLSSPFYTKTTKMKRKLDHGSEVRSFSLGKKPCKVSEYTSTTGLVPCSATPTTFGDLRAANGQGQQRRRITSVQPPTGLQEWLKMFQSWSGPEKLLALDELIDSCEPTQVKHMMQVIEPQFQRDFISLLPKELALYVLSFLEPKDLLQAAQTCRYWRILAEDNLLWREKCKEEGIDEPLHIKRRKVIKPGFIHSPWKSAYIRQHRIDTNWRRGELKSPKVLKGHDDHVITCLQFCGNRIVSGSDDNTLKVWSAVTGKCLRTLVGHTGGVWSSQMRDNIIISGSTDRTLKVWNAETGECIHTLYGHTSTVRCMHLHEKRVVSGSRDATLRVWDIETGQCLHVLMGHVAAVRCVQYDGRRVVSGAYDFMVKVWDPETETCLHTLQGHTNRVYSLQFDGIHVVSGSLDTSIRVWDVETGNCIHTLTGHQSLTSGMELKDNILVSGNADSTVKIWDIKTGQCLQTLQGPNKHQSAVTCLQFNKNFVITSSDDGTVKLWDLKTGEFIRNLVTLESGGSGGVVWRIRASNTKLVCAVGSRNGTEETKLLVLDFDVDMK
MITF primary: inhibitors of human MITF. O75030. AlphaScreen MITF homodimerization, bead proximity signal. inhibition, % at 2.6 µM. 650,000 compounds, 0.91% hits. AID 1259374; in the data active means inhibition above about 50%;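 further: 0% = vehicle wells with protein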
TEAD-YAP block: TEAD-YAP interaction inhibition | HEK-TIYL cells, TEAD-Gal4/YAP UAS-luciferase luminescence | inhibition, % at 9.12 µM | 640,000 compounds, 1.4% hits; in the data active means inhibition above about 32%;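 further: 0% = median of test compound wells and 100% = reference inhibitor wells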
GPR151 activ: human GPR151 activation; activation, % at 11.2 µM; PathHunter beta-arrestin GPR151 cells, luminescence; Q8TDV0; 650,000 compounds, 1% hits; AID 1508602; in the data active means activation above about 4.9%;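 further: 0% = median of compound wells and 100% = cells with positive control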
An asterisk follows results filed as active; . = no result given; ! = not confirmed by another sample.

SMILES	FBW7 act	MITF primary	TEAD-YAP block	GPR151 activ
Cc1nc2sccn2c1C(=O)N1CCCC1	0	-17	-5	-1
Cc1ccc(S(=O)(=O)NCc2ccccc2)cc1	0	6	.	-1
CNC(=O)/C(C#N)=C/c1c(Oc2cccc(C)c2C)nc2ccccn2c1=O	0	9	28	-3
Cc1ccc(S(=O)(=O)Cn2nnnc2CN2CCN(c3ccccc3)CC2)cc1	0	-1	0	0
COC(=O)C(C)(C)ON1C(=O)c2ccccc2C1=O	0	5	4	1
COCCN1C(C)=CC(=C2C(=O)NC(=S)NC2=O)C=C1C(F)(F)F	0	2	45*	0
COc1ccc2nc(-c3ccc(N)cc3)[nH]c2c1	0	1	54*	-7
CCOC(=O)c1c(NC(=O)COC(=O)c2ccccc2)sc2c1CC(C)(C)NC2(C)C	0	5	2	-1
O=C(CCCO)N/N=C/c1ccc(O)cc1	0	18	-6	-1
Cc1ccc(C(=O)COC(=O)CN2C(=O)C3CC=CCC3C2=O)cc1[N+](=O)[O-] (stereo not given)	0	-15	-6	-1
COc1cccc(C2C3=C(NCCN=C3c3ccc(Cl)cc3)C(=O)N2c2ccccc2)c1 (stereo not given)	0	6	58*	1
Cn1cc(-c2nc(Nc3ccc(-n4cnc(N5CCC(O)CC5)n4)cc3)ncc2F)cn1	0	-5	85*	0
c1ccc(-c2ccccn2)nc1	0	-14	-7	-1
Cc1ccc(NC(=O)CSc2nnnn2-c2cccc(C(=O)O)c2)cc1C	0	-1	8	-1
c1ccc(OCCNc2ncnc3nc(N4CCN(c5ccccn5)CC4)[nH]c23)cc1	0	12	1	3
Cc1cc(OC(=O)C(C)C)cc2c1C(=O)/C(=C/c1cccnc1)O2	0	-4	63*	-8
COc1cccc2c(C)cc(N3CCN(C)CC3)nc12	1.9*	16	-6	0
C=CCn1c(SCC(=O)Nc2ccc(F)cc2F)nnc1-c1ccccc1O	0	-7	48*	0
Cc1cc(C)nc(NS(=O)(=O)c2ccc(NC(=O)c3cccc(NC(=O)C(F)(F)F)c3)cc2)n1	0	-5	2	2
O=C(c1ccc(S(=O)(=O)c2ccc(Br)cc2)c([N+](=O)[O-])c1)N1CCCCC1	0	9	37*	-1
CSc1ccc(C2N=C(c3ccccc3)NO2)cc1 (stereo not given)	0	1	-60	0
COC(=O)c1oc2ccc(OC)cc2c1N	0	3	-21	-2
CSc1ccc(S(=O)(=O)N2CCN(Cc3ccccc3)CC2)cc1	1	20	-4	-2
CS(=O)(=O)N1CCC(n2nc(C3CC3)ccc2=O)CC1	0	-9	4	0
O=C(Nc1ccc2c(c1)CN(C(=O)C1CCOC1)CC2)c1ccccc1Cl (stereo not given)	0	8	51*	0
SMILES	FBW7 act	MITF primary	TEAD-YAP block	GPR151 activ
O=C(NCCCN1CCCC1=O)C1CCN(S(=O)(=O)c2ccc(F)cc2)CC1	0	10	2	-2
COc1ccc(NC(=O)COc2ccccc2C(C)(C)C)cc1OC	0	7	43*	3
Cc1cnc2c(c1NCCCN(C)C)c(=O)n(C)c(=O)n2C	0	1	36*	3
CC(C)(C)c1ccc(-c2nc3cc(NC(=S)NC(=O)c4ccco4)ccc3o2)cc1	1	13	43*	5
OCCNc1nc(-c2ccc(N3CCOCC3)nc2)nc2c1ncn2-c1ccsc1	0	-2	34*	0
Cc1ccc(NC(=O)c2cccn(OCc3ccc(F)cc3)c2=O)cc1	0	-5	-6	-2
O=C(COc1ccc(Cl)cc1Cl)Nc1ccc(NC(=O)c2ccco2)c(Cl)c1	0	-2	-17	0
CCOc1ccc(/C(O)=C2\C(=O)C(=O)N(c3nccs3)C2c2ccccc2)cc1 (stereo not given)	0	-3	36*	0
COc1cccc(C2CC(=O)N3CN(c4ccccc4)CSC3=C2C#N)c1 (stereo not given)	0	8	-2	0
COc1ccc(Nc2nc(-c3cc4c(ccc5ccccc54)oc3=O)cs2)cc1OC	0	1	-9	2
CCOCc1cc(CN2CCN(c3ccccc3OC)CC2)c(O)c2ncccc12	-1	91*	10	0
CCCOc1ccc(/C(O)=C2/C(=O)C(=O)N(CCCN(C)C)C2c2ccc(F)cc2)cc1C (stereo not given)	0	-5	-5	-1
CS(=O)(=O)Nc1cccc(-c2ccnc(Nc3ccc(-c4ncn[nH]4)cc3)n2)c1	0	9	72*	-1
O=C(Nc1n[nH]c(C(F)(F)F)n1)c1ccc(Cl)cc1	0	4	5	0
CN(C)c1ccc(/C=N\NC(=O)c2cc(N)ccc2O)cc1	0	64*	9	0
CCCNC(=O)c1cc(NCc2ccc3c(c2)OCO3)nc2ccccc12	0	-4	-1	0
COc1ccc(N2C(N)=C(C#N)C(c3ccsc3)C3=C2CCCC3=O)c(OC)c1 (stereo not given)	1	9	16	-1
OC(COc1ccccc1)CN1C2=NCCCN2c2ccccc21 (stereo not given)	2.1*	11	-4	1
O=S(=O)(NCc1ccco1)c1ccc(Oc2ccc(S(=O)(=O)NCc3ccco3)cc2)cc1	0	3	48*	1
COc1ccccc1NC1=C/C(=N/S(=O)(=O)c2cccs2)c2ccccc2C1=O	-1	54*	-12	0
CNC[C@H](O)c1ccc(O)c(O)c1	0	56*!	-11	0
Clc1cncc(Cl)c1N1CCN(c2ccc(-c3cccnc3)cn2)CC1	0	16	50*	0
COc1ccc(CCNc2nc(C)nc3sc(C)c(C)c23)cc1OC	0	2	37*	0
Cc1ccc(N2C(N)=C(C#N)C(c3cc(Br)cs3)C3=C2CCCC3=O)cc1 (stereo not given)	0	3	34*	1
O=C(N/N=C/c1ccco1)c1ccccc1Cl	0	10	-19	2
SMILES	FBW7 act	MITF primary	TEAD-YAP block	GPR151 activ
Cc1ccc(NC(=O)c2ccc(=O)oc2)cc1C	0	3	6	2
COc1cc(C(=O)Nc2ccc(N3CCCC3)c(Cl)c2)cc(OC)c1OC	0	25	42*	-1
O=C(N1CCOCC1)N1CCCC(c2ncncc2-c2ccncc2)C1 (stereo not given)	2.2*	16	11	0
CCn1nnc2c(NCc3ccc4[nH]c(C)cc4c3)ncnc21	0	17	65*	3
COc1ccc(C2CC(=O)C3=C(C2)NC(C)=C(C(=O)OC(C)C)C3c2ccc(F)cc2)cc1OC (stereo not given)	0	-14	42*	0
Cc1ccc(S(=O)(=O)NC(C)C(=O)Nc2ccc(C(F)(F)F)cc2)cc1 (stereo not given)	0	-17	7	0
COc1ccc(-c2nnc(NC(=O)C3CCCN3C(=O)NC3CCCCC3)s2)cc1 (stereo not given)	0	-2	-4	1
